# Measured values published in PMC5540273 (PLoS ONE, 2017).
# Tested on: SBK1
# Settings: concentration: 1 μM, replicates: in singlicate; n = 1
# 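Also: KINOMEscan kinase panel screen.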
row,SMILES,%Inh
1,O=C(NCCCN1CCCC1=O)c1cnc(NCc2cc(Cl)ccc2Cl)nc1NC1CCNCC1,0%
2,Cn1cc(-c2ccc3c(c2)CCN3C(=O)Cc2cccc(C(F)(F)F)c2)c2c(N)ncnc21 [GSK2606414],9%
3,CN1c2ccc(-c3ccc(C(=O)NCCO)cc3)cc2-c2[nH]ncc2S1(=O)=O,0%
4,CSc1nn2c(=O)cc(N3CCOCC3)nc2n1Cc1cccc(Cl)c1Cl [GSK2347225],6%
5,Cc1cccc(-c2nc(Nc3ccc4[nH]nnc4c3)c3ccccc3n2)n1 [GW867587],0%
6,O=C(CCO)NCCn1ccc2ncnc(Nc3ccc(Oc4cccc(C(F)(F)F)c4)c(Cl)c3)c21,0%
7,Cc1ccc(O)cc1Nc1cc(C(F)(F)F)nc2ccc(-c3ccncc3)cc12 [GW630823],0%
8,CCC(CC)(CC)n1cnc2c(N)ncnc21 [SKF-97620],51%
9,Fc1cccc(COc2ccc(Nc3ncnc4cc[nH]c34)cc2Cl)c1,52%
10,Fc1ccc(-c2ncn(CCCNCc3ccccc3)c2-c2ccncc2)cc1,0%
11,COc1ccc(Nc2nccc(N3CCC(NC(=O)Nc4ccc5c(c4)OCO5)C3)n2)cc1 (stereo not drawn) [GSK1379745],21%
12,CSc1ccc(NC2=C(c3ccccc3Cl)C(=O)NC2=O)cc1 [SB-342411],1%
13,FC(F)(F)c1ccc(-c2cc(-c3c[nH]nc3-c3ccccn3)ccn2)cc1 [GW599550],8%
14,O=C(Nc1n[nH]c2nc(-c3ccco3)c(Br)cc12)c1ccc(CN2CCCC2)cc1.O=C(O)[C@H](O)[C@@H](O)C(=O)O [SB-742352],12%
15,Clc1cc(Nc2ncnc3cc[nH]c23)ccc1OCc1ccccn1,41%
16,COc1ccc(NC(=O)Nc2ccc(C)c(-c3ccc(C(=O)Nc4ccncc4)cc3)c2)cc1 [GSK1398475],0%
17,Fc1ccc(Nc2nccc(-c3c(-c4ccc(Cl)cc4)nn4ncccc34)n2)cc1F [GW829058],43%
18,Nc1nc(-c2ccc3c(N)n[nH]c3c2)cc(N2CCC[C@@H](C(=O)Nc3ccccc3)C2)n1.O=C(O)C(F)(F)F.O=C(O)C(F)(F)F [GSK2288359],0%

row,SMILES,%Inh
1,CS(=O)(=O)CCNCc1nc(-c2ccc3ncnc(Nc4ccc(OCc5cccc(F)c5)c(Cl)c4)c3c2)cs1.Cl [GW583340],0%
2,Cl.Cl.c1ccc(-c2cc3ccncc3cc2OC2CCNCC2)cc1 [GSK1122999],12%
3,COC(=O)c1c(-c2ccccc2)c2cc(Cl)ccc2c(=O)n1Cc1ccc(S(C)(=O)=O)cc1,0%
4,OCCOCCn1ccc2ncnc(Nc3ccc(Oc4cccc(Cl)c4)c(Cl)c3)c21,0%
5,CC(C)(C)c1ccc(-n2cnc3c(N)ncnc32)cc1 [SKF-97263],11%
6,CNc1nccc(-c2c(-c3ccc(F)cc3)ncn2CCCN2CCOCC2)n1 [SB-222516],0%
7,CN1CCC(n2cnc(-c3ccc(F)cc3)c2-c2ccnc(NC3CCNCC3)n2)CC1 [SB-229482],0%
8,CC(C)(C)OC(=O)NC1CCCN(c2cc(-c3ccc4c(N)n[nH]c4c3)nc(N)n2)C1 (stereo not drawn) [GSK2286096],15%
9,Cl.Fc1ccccc1COc1ccc(Nc2ncnc3ccc(-c4nnc(C(F)(F)F)o4)cc23)cc1Cl [GW424170],0%
10,Clc1ccc(-c2cc(-c3c[nH]nc3-c3ccccn3)ccn2)cc1 [GW681251],4%
11,CC(C)N1CCC(n2cnc(-c3ccc(F)cc3)c2-c2ccnc(N)n2)CC1 [SB-223132],0%
12,FC(F)(F)c1cc(Nc2nccc(-c3c(-c4ccc(Cl)cc4)nn4ncccc34)n2)ccc1Cl [GW829351],0%
13,COc1cc2ncnc(Nc3ccc(OCc4ccccc4Br)c(Cl)c3)c2cc1OC.Cl [GI261590],7%
14,Clc1cccc(-c2nc(Nc3ccncc3)c3ccccc3n2)c1 [GW873004],0%
15,Cl.Cn1ccc(-c2cccc(Nc3ccnc4cc(-c5nccs5)ccc34)c2)n1 [GW525701],0%
16,COc1cc2c(Nc3cccc(NC(=O)c4ccccc4)c3)ncnc2cc1OCCCN1CCOCC1 [GSK223810],34%
17,N#Cc1ccc(Oc2ccc(Nc3ncnc4cc[nH]c34)cc2Cl)cc1,27%
18,Cn1ccc2ncnc(Oc3ccc(NC(=O)Nc4cccnc4)c(Cl)c3)c21,0%

# Tested on: SGK2
# Settings: concentration: 1 μM, replicates: in singlicate; n = 1
row,SMILES,%Inh
1,O=C(NCCCN1CCCC1=O)c1cnc(NCc2cc(Cl)ccc2Cl)nc1NC1CCNCC1,0%
2,Cn1cc(-c2ccc3c(c2)CCN3C(=O)Cc2cccc(C(F)(F)F)c2)c2c(N)ncnc21 [GSK2606414],1%
3,CN1c2ccc(-c3ccc(C(=O)NCCO)cc3)cc2-c2[nH]ncc2S1(=O)=O,23%
4,CSc1nn2c(=O)cc(N3CCOCC3)nc2n1Cc1cccc(Cl)c1Cl [GSK2347225],8%
5,Cc1cccc(-c2nc(Nc3ccc4[nH]nnc4c3)c3ccccc3n2)n1 [GW867587],0%
6,O=C(CCO)NCCn1ccc2ncnc(Nc3ccc(Oc4cccc(C(F)(F)F)c4)c(Cl)c3)c21,0%
7,Cc1ccc(O)cc1Nc1cc(C(F)(F)F)nc2ccc(-c3ccncc3)cc12 [GW630823],3%
8,CCC(CC)(CC)n1cnc2c(N)ncnc21 [SKF-97620],3%
9,Fc1cccc(COc2ccc(Nc3ncnc4cc[nH]c34)cc2Cl)c1,26%
10,Fc1ccc(-c2ncn(CCCNCc3ccccc3)c2-c2ccncc2)cc1,19%
11,COc1ccc(Nc2nccc(N3CCC(NC(=O)Nc4ccc5c(c4)OCO5)C3)n2)cc1 (stereo not drawn) [GSK1379745],6%
12,CSc1ccc(NC2=C(c3ccccc3Cl)C(=O)NC2=O)cc1 [SB-342411],0%
13,FC(F)(F)c1ccc(-c2cc(-c3c[nH]nc3-c3ccccn3)ccn2)cc1 [GW599550],9%
14,O=C(Nc1n[nH]c2nc(-c3ccco3)c(Br)cc12)c1ccc(CN2CCCC2)cc1.O=C(O)[C@H](O)[C@@H](O)C(=O)O [SB-742352],1%
15,Clc1cc(Nc2ncnc3cc[nH]c23)ccc1OCc1ccccn1,24%
16,COc1ccc(NC(=O)Nc2ccc(C)c(-c3ccc(C(=O)Nc4ccncc4)cc3)c2)cc1 [GSK1398475],0%
17,Fc1ccc(Nc2nccc(-c3c(-c4ccc(Cl)cc4)nn4ncccc34)n2)cc1F [GW829058],17%
18,Nc1nc(-c2ccc3c(N)n[nH]c3c2)cc(N2CCC[C@@H](C(=O)Nc3ccccc3)C2)n1.O=C(O)C(F)(F)F.O=C(O)C(F)(F)F [GSK2288359],0%

row,SMILES,%Inh
1,CS(=O)(=O)CCNCc1nc(-c2ccc3ncnc(Nc4ccc(OCc5cccc(F)c5)c(Cl)c4)c3c2)cs1.Cl [GW583340],0%
2,Cl.Cl.c1ccc(-c2cc3ccncc3cc2OC2CCNCC2)cc1 [GSK1122999],7%
3,COC(=O)c1c(-c2ccccc2)c2cc(Cl)ccc2c(=O)n1Cc1ccc(S(C)(=O)=O)cc1,0%
4,OCCOCCn1ccc2ncnc(Nc3ccc(Oc4cccc(Cl)c4)c(Cl)c3)c21,0%
5,CC(C)(C)c1ccc(-n2cnc3c(N)ncnc32)cc1 [SKF-97263],0%
6,CNc1nccc(-c2c(-c3ccc(F)cc3)ncn2CCCN2CCOCC2)n1 [SB-222516],15%
7,CN1CCC(n2cnc(-c3ccc(F)cc3)c2-c2ccnc(NC3CCNCC3)n2)CC1 [SB-229482],87%
8,CC(C)(C)OC(=O)NC1CCCN(c2cc(-c3ccc4c(N)n[nH]c4c3)nc(N)n2)C1 (stereo not drawn) [GSK2286096],0%
9,Cl.Fc1ccccc1COc1ccc(Nc2ncnc3ccc(-c4nnc(C(F)(F)F)o4)cc23)cc1Cl [GW424170],0%
10,Clc1ccc(-c2cc(-c3c[nH]nc3-c3ccccn3)ccn2)cc1 [GW681251],0%
11,CC(C)N1CCC(n2cnc(-c3ccc(F)cc3)c2-c2ccnc(N)n2)CC1 [SB-223132],0%
12,FC(F)(F)c1cc(Nc2nccc(-c3c(-c4ccc(Cl)cc4)nn4ncccc34)n2)ccc1Cl [GW829351],0%
13,COc1cc2ncnc(Nc3ccc(OCc4ccccc4Br)c(Cl)c3)c2cc1OC.Cl [GI261590],11%
14,Clc1cccc(-c2nc(Nc3ccncc3)c3ccccc3n2)c1 [GW873004],11%
15,Cl.Cn1ccc(-c2cccc(Nc3ccnc4cc(-c5nccs5)ccc34)c2)n1 [GW525701],0%
16,COc1cc2c(Nc3cccc(NC(=O)c4ccccc4)c3)ncnc2cc1OCCCN1CCOCC1 [GSK223810],13%
17,N#Cc1ccc(Oc2ccc(Nc3ncnc4cc[nH]c34)cc2Cl)cc1,34%
18,Cn1ccc2ncnc(Oc3ccc(NC(=O)Nc4cccnc4)c(Cl)c3)c21,8%
